Shown are actives, neighbours in structure and some others; about 16% of the full set was active somewhere.
miR-21 reporter – qHTS Assay for Modulators of miRNAs and/orActivators of miR-21. AID 2288, 2010. 340,000 tested, under 10 active. Potency, µM (series often up to 38.3 µM), without a hit: top-dose activity change, positive = activation, usual class: activators. HeLa miR-21 FLuc reporter, luciferase, 48 h;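 also: % of control where 0% means no effect; miR-21 action dims this reporter so a rising signal means less miR-21 action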
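Luminescence from a firefly luciferase reporter carrying a miR-21 binding site downstream, stably expressed under a CMV promoter in HeLa cells that make miR-21 endogenously, reports miRNA modulation after 48 h compound exposure up to approximately 40uM final.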
TDP1 cell noCPT – qHTS for Inhibitors of human tyrosyl-DNA phosphodiesterase 1 (TDP1): qHTS in cells in absence of CPT; DT40 Tdp1-/- hTDP1 cells, no CPT, ATP luminescence, 48 h; Potency, µM (highest dose often 46.2 µM), for the others: at the top dose activity change, negative = growth inhibition, most hits filed as inhibitors; actives 15% (n = 420,000); also: potency is read from the fitted curve at half-maximal effect; % is scaled to controls: 0 for no effect and ±100 for the full control effect; nearly all actives have a fitted effect of over 55% in size
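Camptothecin absent (DMSO only). Human TDP1-complemented DT40 knockout cells, 400 cells/well, 37 °C for minimum 48 hr; ATP measured via CellTiter-Glo, 30 min dark incubation, luminescence.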
uPA surface inh – qHTS for Inhibitors of Cell Surface uPA Generation | cell surface uPA generation assay, qHTS | Potency, µM (highest dose often 38.3 µM), without a hit: at the highest dose activity change, negative = inhibition, hits mostly inhibitors | AID 540303, 2011 | actives 0.31% (n = 330,000); active = well fitted inhibition curve with a large enough effect; inconclusive = small, poorly fitted or top-dose-only effect; inactive = no such curve, though single readings can be large or run the other way; tested in mouse RAW 264.7 cells; also: potency is read from the fitted curve at half-maximal effect; % is scaled to controls: 0 for no effect and ±100 for the full control effect; nearly all actives have a fitted effect of over 55% in size
DT40 TDP1 CPT – qHTS for Inhibitors of human tyrosyl-DNA phosphodiesterase 1 (TDP1): qHTS in cells in presence of CPT | Potency, µM (series often up to 46.2 µM), for the others: top-dose activity change, negative = growth inhibition, usual class: inhibitors | chicken DT40 Tdp1-/-;hTDP1 cells + 20 nM CPT, ATP luminescence, 48 h | AID 686979, 2013 | actives 12% (n = 420,000); also: potency is read from the fitted curve at half-maximal effect; % is scaled to controls: 0 for no effect and ±100 for the full control effect; nearly all actives have a fitted effect of over 55% in size
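Chicken DT40 Tdp1-/- cells complemented with human TDP1, 400 cells/well, exposed to compounds plus 20 nM camptothecin for at least 48 h at 37 C; viability read as ATP content by CellTiter-Glo luminescence.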
TDP1 block – qHTS Assay for Inhibitors of Tyrosyl-DNA Phosphodiesterase (TDP1); Tyrosyl-DNA phosphodiesterase 1 (Homo sapiens), Q9NUW8; actives 0.28% (n = 350,000); AID 485290, 2010; Potency, µM (top dose mostly 130 µM), for inactives: at the top dose activity change, negative = inhibition, actives largely listed as inhibitors; recombinant TDP1, AlphaScreen DNA substrate cleavage; also: potency is read from the fitted curve at half-maximal effect; % is scaled to controls: 0 for no effect and ±100 for the full control effect; nearly all actives have a fitted effect of over 40% in size
Target sequence (Q9NUW8 whole entry, looked up): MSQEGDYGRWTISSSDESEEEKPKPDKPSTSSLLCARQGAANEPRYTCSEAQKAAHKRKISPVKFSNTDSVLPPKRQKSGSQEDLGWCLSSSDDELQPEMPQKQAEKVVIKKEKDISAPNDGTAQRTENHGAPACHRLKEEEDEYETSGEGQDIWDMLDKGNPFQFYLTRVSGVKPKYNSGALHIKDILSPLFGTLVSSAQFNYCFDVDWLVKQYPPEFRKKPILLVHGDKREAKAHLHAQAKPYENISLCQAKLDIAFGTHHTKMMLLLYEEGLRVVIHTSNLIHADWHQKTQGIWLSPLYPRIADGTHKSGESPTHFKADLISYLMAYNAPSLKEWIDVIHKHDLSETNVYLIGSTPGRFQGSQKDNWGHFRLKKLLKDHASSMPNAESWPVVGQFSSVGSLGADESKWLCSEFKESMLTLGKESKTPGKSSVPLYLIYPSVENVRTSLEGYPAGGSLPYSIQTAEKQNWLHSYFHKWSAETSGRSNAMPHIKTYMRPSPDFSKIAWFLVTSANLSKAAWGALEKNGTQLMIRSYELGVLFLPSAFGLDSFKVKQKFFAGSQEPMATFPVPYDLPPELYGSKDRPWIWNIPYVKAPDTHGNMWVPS
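Recombinant human Tdp1 (E. coli-expressed, 1 nM final) preincubated with compounds 15 min at room temperature, then 5'-biotin/3'-phosphotyrosine-FITC DNA substrate (15 nM final) added for 5 min. AlphaScreen beads (10 ug/ml final) added 10 min; cleavage lowers signal.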
Active calls of the source: *; ? = inconclusive; . = not tested or not shown; [ ] = remark or other dose. Unless noted, calls follow the shape of the dose curve; as a rule, active = well fitted curve in the direction sought with a large enough effect; inconclusive = small, poorly fitted or top-dose-only effect, or another doubt; inactive = no such curve, though single readings can be large; an effect the other way counts as inactive or inconclusive.

SMILES	miR-21 reporter	TDP1 cell noCPT	uPA surface inh	DT40 TDP1 CPT	TDP1 block
COC(=O)Cn1cnc(=O)c(C#N)c1/C=C/N(C)C	-1.5%	-36.3%	2.6%	-24.6%	0.0%
CC(C)(C)c1ccc(C(=O)NCCc2csc3nc(-c4ccccc4F)nn23)cc1	7.4%	?	.	20.6µM*	8.9%
O=C(Nc1cccnc1Cl)c1cc2ccccc2o1	-59.3%	22.1%	?	-1.4%	.
O=C(CCCN1C(=O)c2cccc3cccc(c23)C1=O)NCc1ccco1	-1.0%	-18.0%	-16.1%	-14.2%	-1.2%
CC1=C(/C=N/Nc2ccc([N+](=O)[O-])cc2[N+](=O)[O-])C(C)(C)CCC1	-6.0%	18.4µM*	6.2%	?	8.2%
COc1cccc(C(=O)NCC(=O)OCC(=O)Nc2cc(OC)c([N+](=O)[O-])cc2C)c1	-0.6%	0.3%	-6.1%	4.9%	2.7%
CC(C)(C)c1cc(-n2ccnc2)n2ncc(-c3ccc(Cl)cc3)c2n1	-48.7%	?	11.1%	?	2.3%
Cc1ccc(C2=NOC(C)(c3nnc(-c4ccncc4)o3)C2)cc1 (stereo not drawn)	.	-12.2%	19.3%	-0.8%	.
Cc1cccnc1NC(=O)c1cc2ccccc2oc1=O	-57.8%	?	-3.5%	-26.5%	-2.6%
Cc1cc(Nc2cc(Cl)cc(Cl)c2)nc(N)n1	-6.8%	10.3µM*	-15.0%	?	8.9%
COC(=O)c1cc(Br)c(=O)n(CCc2ccccc2)c1	-7.4%	-16.3%	-6.9%	?	7.4%
c1ccc(-c2ccc(N3CC4(CCNCC4)C3)cc2)cc1	.	2.59µM*	.	4.11µM*	.
CNc1cc(=O)n(C)c(=O)n1-c1ccccc1	.	-6.1%	7.3%	3.2%	.
CC(=O)c1ccc(S(=O)(=O)NCC(=O)N2CCN(C/C=C/c3ccccc3)CC2)cc1	.	-24.4%	-5.1%	?	3.7%
CCOC(=O)C1=C(C)NC(C)=C(C(=O)OCC)C1C	-0.1%	-50.6%	-6.9%	-28.6%	1.3%
NS(=O)(=O)c1ccc(CCNC(=O)CN2CCC(Cc3ccccc3)CC2)cc1	18.6%	16.4µM*	-1.8%	?	4.7%
C=CCn1c(Sc2ncc([N+](=O)[O-])s2)n[nH]c1=O	?	0.92µM*	-12.0%	0.411µM*	7.7%
CC1(C(=O)NCc2ccc(C(F)(F)F)cc2)CCN1Cc1ccccc1OC(F)F (stereo not drawn)	.	23.1µM*	.	?	.
COc1ccc2sc(/C=C/c3ccccc3O)[n+](C)c2c1	-7.7%	14.6µM*	-6.8%	23.1µM*	9.3%
COc1ccccc1N(CC(=O)Nc1ccc2c(c1)OCO2)S(=O)(=O)c1ccc(C)cc1	-0.8%	8.2µM*	.	23.1µM*	.
O=C1CNC(=S)N1Cc1ccc(F)cc1	3.0%	-17.0%	-9.1%	-9.2%	-0.2%
CC1=Nc2cc(C(=O)N3CCCC3)ccc2Sc2ccc(C)cc21	-2.1%	?	-0.8%	4.0%	2.8%
CC(Sc1nc(C(F)(F)F)nc2ccccc12)C(=O)NC1CCCC1 (stereo not drawn)	.	?	-2.2%	-14.2%	-2.0%
O=C(CCSc1ccccc1)Nc1ccc(S(=O)(=O)Nc2ncccn2)cc1	0.0%	-17.5%	3.7%	0.8%	-2.7%
CCOC(=O)c1ccccc1NC(=O)N1CCN2CCCCC2C1 (stereo not drawn)	-1.6%	-2.3%	.	20.7%	-2.8%
SMILES	miR-21 reporter	TDP1 cell noCPT	uPA surface inh	DT40 TDP1 CPT	TDP1 block
CC(=O)Nc1ccc(-c2ccnc3c2CC(C)(C(=O)NC(C)C)O3)cc1 (stereo not drawn)	.	-20.5%	.	-11.4%	.
Cc1ccc(Cl)cc1-c1cc(C(=O)NCc2cc(C(F)(F)F)cc(C(F)(F)F)c2)[nH]n1	.	20.6µM*	.	?	.
N#C/C(=C/c1ccc(O)c(O)c1)C(=O)NCc1ccc(Cl)cc1	-11.8%	?	-15.1%	25.9µM*	11.8%[0.0935 µM]
Cc1noc(C)c1-c1ccc(C(=O)NCc2cccnc2)c2occc12	.	18.4µM*	.	13µM*	.
CCCCC(CC)CN=C(N)NC(N)=NCCCCCCN=C(N)NC(N)=NCC(CC)CCCC (stereo not drawn)	.	9.2µM*	?	13µM*	5.7%
CCN(CC)C(=O)Cn1cc(S(=O)(=O)CC(=O)NC2CCCCC2)c2ccccc21	-3.1%	-22.8%	-0.3%	-3.0%	0.6%
CC(C)(C)NCC(O)Cn1cc(C=O)c2ccccc21 (stereo not drawn)	-10.1%	-1.1%	-12.8%	-6.5%	-2.7%
Cc1ccc(NC(=O)c2nc3nccc(C)n3n2)c(C)c1	-39.8%	0.1%	0.5%	-10.8%	6.0%
CC(C)C[C@H]1CN(CCCC[C@H]2CNC(=O)C(=O)N2CCC2CCCCC2)C(=O)C(=O)N1CCc1ccccc1	.	18.4µM*	.	?	.
O=C(Cc1cccs1)Nc1ccccc1	-26.3%	-19.1%	1.7%	-16.6%	.
CCCCCCCCN1C(=O)[C@H](CC(=O)N2CCCC2)C[C@@]2(C(=O)OC)CCCCC=C12	.	18.4µM*	.	16.4µM*	.
COc1cc(/C=C2/SC(=NCc3ccccc3)N(Cc3ccccc3)C2=O)ccc1O	-16.0%	?	3.6%	?	7.5%
CCOc1ccc(N(CC(=O)NCCc2ccc(C)cc2)S(=O)(=O)c2c(C)noc2C)cc1	4.6%	?	-6.7%	23.1µM*	3.5%
Cc1csc(=O)n1CC(=O)Nc1ccc(Cl)c(Cl)c1	.	4.3%	9.4%	-28.7%	1.1%
Cc1cn(C(=O)c2cccc(Br)c2)c(C)n1	-1.7%	-16.0%	1.1%	-7.5%	-3.8%
C=CCN1C(=O)CS/C1=N\S(=O)(=O)c1ccc(Cl)cc1	-4.4%	?	9.3%	-1.7%	1.1%
O=C(c1ccc(CS(=O)Cc2ccccc2Cl)o1)N1CCN(c2ccccn2)CC1 (stereo not drawn)	7.6%	16.4µM*	-1.9%	?	3.7%
COc1cccc(-c2nnc(SCC(=O)N3CC(C)CC(C)C3)o2)c1 (stereo not drawn)	-8.4%	20.6µM*	-4.9%	?	2.9%
COc1ccc(OCCOCCN2CCOCC2)cc1	-4.3%	2.3%	15.6%	-13.6%	-5.3%
S=C(NCc1ccco1)N/N=C/c1ccc(Cl)cc1	-3.4%	20.6µM*	1.3%	?	5.3%

From PubChem
